Holding throughout (format): functional
For assay [1], the system named is Plasmodium falciparum. The experiment in a line: GSK_TCMDC: Inhibition of Plasmodium falciparum 3D7 in whole red blood cells, using parasite LDH activity as an index of growth. Test compounds present at 2uM.
Assay [2] relates to Plasmodium falciparum. Kind of assay: GSK_TCMDC: Inhibition of Plasmodium falciparum Dd2 in whole red blood cells, using parasite LDH activity as an index of growth. Test compounds present at 2uM.
Assay [3] relates to HepG2. The experiment in a line: GSK_TCMDC: Percent inhibition of human HepG2 cell line. Test compounds present at 10uM.

What is called Inhibition is the relative decrease from the control value, in per cent. A high value points to strong suppression.

As to `CS(=O)(=O)CCNCc1nc(-c2ccc3c(=O)[nH]cnc3c2)cs1`, the Inhibition was found to be 86% in assay [1], 96% in assay [2] and 81% in assay [3].
Turning to `CC(C)CC(NC(=O)c1cccc(OCCN2CCOCC2)c1)C(=O)NC(/C=N/NC(=O)c1ccccc1)CCc1ccccc1` (stereo unspecified), the Inhibition in assay [1] is reported as 96%; in assay [2] it was 88%; in assay [3], 0%.
On to `O=C(NC1CCN(Cc2ccc3c(c2)OCCO3)CC1)c1ccc(-c2cccc(Cl)c2)s1.O=C(O)C(F)(F)F`, for which the Inhibition in assay [1] worked out at 93%; in assay [2], 9%; in assay [3], 46%.
`OC(c1ccc2ccccc2c1)C1CN(CCc2ccccc2)CCC1(O)c1ccccc1` (stereo unspecified): the Inhibition amounted to 99% in assay [1], 96% in assay [2] and 1% in assay [3].
As to `O=C(Nc1ccc(Cn2ncc(N3CCCNCC3)c(Cl)c2=O)cc1)Nc1ccc(-c2ccccc2)cc1`, the Inhibition stood at 93% in assay [1], 41% in assay [2] and 12% in assay [3].
Consider `Cc1cc(N2CCN(C(=O)OC(C)(C)C)CC2)ccc1N`, for which the Inhibition in assay [1] worked out at 92%; in assay [2], 38%; in assay [3], 11%.
For the compound `CC(O)c1cccc(-c2ccc(Nc3ccnc4cc(-c5nccs5)ccc34)cc2)c1.Cl` (stereo unspecified), the values for the Inhibition in assay [1], in assay [2] and in assay [3] were 91%, 69% and 31%, respectively.
As for `Oc1cccc(-c2nc(-c3ccccc3)c(-c3ccc(Oc4ccc(-c5[nH]c(-c6cccc(O)c6)nc5-c5ccccc5)cc4)cc3)[nH]2)c1`, the Inhibition in assay [1] is reported as 91%; in assay [2], 96%; in assay [3], 6%.
Turning to `COc1cc(F)c2ncc(Cl)c(C(O)CN3CCC(NC(=O)c4ccc5c(c4)NC(=O)CS5)CC3)c2c1.Cl` (stereo unspecified), the Inhibition in assay [1] came to 98%; in assay [2], 68%; in assay [3], 15%.
The corresponding values for `Cc1cc(N[C@@H](CC(C)C)C(=O)NCCc2ccccc2)nc(NCc2ccccc2C)n1.O=C(O)C(F)(F)F` are 93%, 74% and 17%.
With `CC(=O)c1ccc(NC(=O)CSc2nc(-c3ccccc3Cl)ns2)cc1`, the Inhibition is on record as 89% in assay [1], 72% in assay [2] and 0% in assay [3].
For the compound `COc1ccc(-c2ccc(NC(=O)c3ccc(Cl)cc3)cc2)cc1CN1CCCN(C)CC1.O=C(O)C(F)(F)F`, the Inhibition in assay [1] stood at 93%; in assay [2] it was 61%; in assay [3], 27%.
On to `Cl.O=[N+]([O-])c1cccc(-c2nc3cc(C4=NC5CCCCC5N4)ccc3[nH]2)c1` (stereo unspecified), for which the values for the Inhibition in assay [1], in assay [2] and in assay [3] were 100%, 81% and 4%, respectively.
Consider `NC(=O)c1ccc(-c2ccc3ccnc(N)c3c2)cc1.O=C(O)C(F)(F)F`, for which the Inhibition in assay [1] is reported as 100%; in assay [2], 98%; in assay [3] it was 56%.
Regarding `Cc1[nH]c2ccccc2c1C=NNc1nc(=Nc2ccccc2)[nH]c(=Nc2ccccc2)[nH]1`, the Inhibition in assay [1] was found to be 87%; in assay [2], 23%; in assay [3], 3%.
Consider `CCCCCCCCCc1c(C)[nH]c2ccccc2c1=O`, for which the Inhibition in assay [1] came to 97%; in assay [2], 96%; in assay [3], 0%.
On to `COc1ccc(CCN(C)CCCOc2ccc(NC(=O)c3cccc4c(=O)c5ccccc5[nH]c34)cc2)cc1OC`, for which the Inhibition in assay [1] was 94%; in assay [2] it was 45%; in assay [3], 80%.
On to `Cc1ccc(N2CCN(C(=O)c3cccc(-c4cncc5nc(-c6ccco6)n(C)c45)c3)CC2)nc1`, for which the Inhibition came to 94% in assay [1], 91% in assay [2] and 0% in assay [3].
With `CN(C)C(=O)c1ccc(CN(Cc2ccc(OC(C)(C)C)cc2)Cc2ccc3c(c2)OCCO3)cc1`, the results for the Inhibition in assay [1], in assay [2] and in assay [3] were 95%, 96% and 0%, respectively.
As for `COCCn1c(C)cc(C(=O)CN2C(=O)NC(C)(c3ccc(C(C)(C)C)cc3)C2=O)c1C` (stereo unspecified), the Inhibition in assay [1] came to 97%; in assay [2], 96%; in assay [3], 7%.
`CC(C)(C)c1ccc(C(=O)Nc2cccc(Nc3c(C(=O)NCc4cccc(C(F)(F)F)c4)cnc4c(O)cccc34)c2)cc1.O=C(O)C(F)(F)F`: the figures for the Inhibition in assay [1], in assay [2] and in assay [3] were 83%, 79% and 40%, respectively.
On the same counts, the results for `C[C@H](Cc1ccc(OCCCCOc2ccc(C[C@@H](C)NC[C@H](O)c3cccc(Cl)c3)cc2)cc1)NC[C@H](O)c1cccc(Cl)c1` are 100%, 92% and 68%.
As for `Cc1cccc(CNc2nc(C)cc(N[C@@H](Cc3ccccc3)C(=O)NCc3cccc(F)c3)n2)c1.O=C(O)C(F)(F)F`, the Inhibition was 100% in assay [1], 82% in assay [2] and 39% in assay [3].
Consider `CN(C)c1ccc(C(c2ccc(N(C)C)cc2)c2cc([N+](=O)[O-])ccc2Cl)cc1`, for which the figures for the Inhibition in assay [1], in assay [2] and in assay [3] were 96%, 67% and 0%, respectively.
On to `CCOC(=O)c1cc(C(=O)OC)c2ccccn12`, for which the Inhibition is on record as 97% in assay [1], 2% in assay [2] and 44% in assay [3].
Regarding `Cc1cccc2nc(-c3cccc(-c4ccc(NC(=O)c5cccnc5)cc4)c3)[nH]c12`, the results for the Inhibition in assay [1], in assay [2] and in assay [3] were 100%, 45% and 64%, respectively.
The corresponding values for `CN1CCCN(Cc2cccc(-c3ccc(NC(=O)c4cccc(Cl)c4)cc3)c2)CC1.O=C(O)C(F)(F)F` are 90%, 10% and 34%.

The record behind these values is ChEMBL document CHEMBL1157539, “Thousands of chemical starting points for antimalarial lead identification” (Nature, 2010).
